A short description of assay [1]: AP1 Signaling Pathway (AID 357; active = well fitted curve in either direction with a large enough effect, not every such curve was filed as active;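 also: ME-180 reporter cells stimulated with EGF at its EC50 level; % is scaled to controls: 0 for no effect and ±100 for the full control effect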). An outline of the steps:
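Modulation of EGF-driven AP-1 transcription was assessed with a beta-lactamase reporter in ME-180 cells. Compound and EC50 EGF were co-incubated 5 hours at 37 °C before 2.5-hour CCF4 loading at room temperature and dual-emission reading.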

For assay [2], the target named is Cytochrome P450 1A2 (Homo sapiens) (UniProt P05177). Briefly: p450-cyp1a2 (AID 410; calls by dose curve; also: potency is read from the fitted curve at half-maximal effect). An outline of the steps: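 Human CYP1A2 (20nM) demethylated Luciferin-ME at its Km (100uM) in 100mM KPO4. After 10 min compound preincubation, NADPH regeneration ran the reaction 60 min at room temperature. Luciferin was read by luminescence, normalized to 57 uM furafylline.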
Assay [3] in a line: NFAT Signaling Pathway (AID 444; active = well fitted curve in either direction with a large enough effect, not every such curve was filed as active;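 also: carbachol stimulus at about its EC50 of 1 µM final; % is scaled to controls: 0 for no effect and ±100 for the full control effect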). The note with it: Jurkat NFAT-bla M1, carbachol, beta-lactamase ratio, 5 h; at 17.2 µM (top of the series) unless noted. An outline of the steps:
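Jurkat cells with NFAT-driven β-lactamase reporter and co-expressed M1 receptor, stimulated with carbachol (final 1 uM, ~EC50), compound titration, 5 h at 37 °C. CCF4 loaded 1 h at RT; 460/530 nm ratio gave %activity and AC50.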

Assay [4] can be described thus: Stat Signaling Pathway (AID 446; active = well fitted curve in either direction with a large enough effect, not every such curve was filed as active;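 also: ME-180 cervical cancer cells given 40 pM IL-6 alongside compound; SIE-controlled beta-lactamase reporter measured as 460/530 nm FRET emission ratio; % is scaled to controls: 0 for no effect and ±100 for the full control effect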). An outline of the steps:
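Reporter line: ME-180 cervical carcinoma, SIE-beta-lactamase. Treatment: compound with 40 pM IL-6, 5 hrs, 37 C, in low-serum OPTI-MEM with 10 mM HEPES pH 7.3. Detection: 460/530 nm fluorescence.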

Assay [5] concerns the target Mitogen-activated protein kinase 10 (Mus musculus) (UniProt Q61831). Briefly: JNK3 AlphaScreen Assay (AID 530; active = well fitted curve in either direction with a large enough effect, not every such curve was filed as active;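 also: kinase came from lysate of stimulated human HepG2 cells; signal reports phosphorylation of biotinylated GST-cJun 1-79 at Ser73 with 10 µM ATP; % is scaled to controls: 0 for no effect and ±100 for the full control effect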). In a few lines: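 qHTS format: compounds tested as titrations against IL-1beta/TNF-alpha-activated HepG2 lysate JNK3 with biotin-GST-cJun substrate and 10 uM ATP at room temperature. Loss of anti-phospho-cJun AlphaScreen signal indicates inhibition.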
The target in assay [6] is 3',5'-cyclic-AMP phosphodiesterase 4B (Homo sapiens) (UniProt Q07343). Briefly: qHTS Assay for Inhibitors of PDE-IV (AID 607; active = well fitted activation curve with a large enough effect in the main read-out, with a control signal flat, not every such curve was filed as active; also: % of control where 0% means no effect). An outline of the steps: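 Cell-based read-out of cAMP via a modified cyclic nucleotide-gated channel and membrane potential dye (535/590 nm) in HEK293 cells expressing PDE4 endogenously. Compounds tested up to 22.9 uM final; 100 uM RO 20-1724 reference.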
For orientation: In qHTS, concentration-response curves come from the screen itself.

The nature of assay [7]: qHTS Assay for Lipid Storage Modulators (AID 1519; calls by dose curve). The note with it: Drosophila S3 cells, BODIPY lipid droplet/cell ratio, laser cytometry, cells loaded with oleic acid; for activity change, negative = inhibition: at 25.7 µM (top of the series). In a few lines: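 Cells seeded at 5,000 per well were treated with compounds over a concentration series and loaded with oleic acid (400 uM, as added). Lipid droplet fluorescence (488 nm excitation, 500-530 nm channel) was read by laser-scanning cytometry and normalized to 20 uM Triacsin C.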

Assay [8] addresses Ubiquitin carboxyl-terminal hydrolase 1 (Homo sapiens) (UniProt O94782). Briefly: Inhibitors of USP1/UAF1: Pilot qHTS (AID 504865).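 Also: rhodamine fluorescence freed from ubiquitin-rhodamine substrate followed over time; top concentration of the series differs between compounds; % is scaled to controls: 0 for no effect and ±100 for the full control effect; nearly all actives have a fitted effect of over 35% in size.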 An outline of the steps: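 USP1/UAF1 complex (1nM) preincubated with compound 15 min at room temperature, then Ub-Rho substrate (150nM final) added. Fluorescence read kinetically at 480/540 nm, 6 reads every 60 seconds. Buffer: 50mM HEPES pH 7.8, 0.5mM EDTA, 0.1 mg/ml BSA, 1mM TCEP, 0.01% Tween-20.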

The target of assay [9] is Glucocorticoid receptor (Homo sapiens) (UniProt P04150). Briefly: GR-GFP Redistribution (AID 450;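 active = compounds whose dose series gives a full or clear partial fitted curve of increased nuclear translocation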; also: potency is read from the fitted curve at half-maximal effect). The note with it: U2OS GR-GFP nuclear translocation, laser cytometry, 2 h.
The target is the same in assay [10]. The experiment in a line: GR-EFC Redistribution (AID 451; calls by dose curve; also: potency is read from the fitted curve at half-maximal effect). The conditions noted are these: CHO-K1 GR-EFC translocation, beta-gal luminescence, 2 h. In a few lines:
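CHO-K1 cells expressing nuclear EA and GR-ED fragments of b-gal; compounds titrated up to 46 uM final, 2 h at 37 C. GR nuclear translocation read as complemented b-gal luminescence after 1 h RT detection.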

For assay [11], the target named is ATP-dependent 6-phosphofructokinase (Trypanosoma brucei brucei) (UniProt O15648). The experiment in a line: qHTS Assay to Find Inhibitors of T. brucei phosphofructokinase: hit validation (AID 492961). Also: % is scaled to controls: 0 for no effect and ±100 for the full control effect. An outline of the steps:
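Luminescence from ADP-Glo reports ADP generated as T. brucei PFK (1.25 nM) phosphorylates 0.5 mM fructose-6-phosphate using 0.1 mM ATP. Reactions ran 45 min at room temperature, pH 8.0.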

In assay [12] the target is Luciferin 4-monooxygenase (Photinus pyralis) (UniProt P08659). Briefly: Biochemical firefly luciferase enzyme assay for NPC (AID 624030).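 Also: purified P. pyralis luciferase at 10 nM with luciferin and ATP substrate; 0% = DMSO and -100% = full luciferase inhibition by PTC124 control; nearly all actives have a fitted effect of over 70% in size.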 In a few lines: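 Purified P. pyralis luciferase at 10 nM in 50 mM Tris Acetate (final), luminescence read within 5 minutes of enzyme addition to compounds. Activity normalised to PTC124 versus DMSO; concentration-response curves classed by r2, magnitude and activity.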

Assay [13] is described as follows: qHTS profiling for inhibitors of Plasmodium falciparum proliferation (AID 504749).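 Also: 0% = DMSO vehicle and full inhibition = artemisinin control; nearly all actives have a fitted effect of over 60% in size.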 The note with it: P. falciparum in erythrocytes, SYBR Green DNA, 72 h, at 12.8 µM (top of the series). An outline of the steps: (§1)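 Readout was DNA-dye fluorescence from lysed cultures, ex 485/em 535 nm. Parasitized red cells had grown 72 h with compound; data scaled between 0.29 uM artemisinin and DMSO wells and corrected using vehicle-only plates.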

The next assay deals with 3D7. The description is as above. The note with it: P. falciparum in erythrocytes, SYBR Green DNA, 72 h; series mostly up to 12.8 µM. In a few lines: as §1
A further assay concerns C2A. The description is as above. The conditions noted are these: P. falciparum in erythrocytes, SYBR Green DNA, 72 h; series mostly up to 12.8 µM. An outline of the steps: as §1
The next assay deals with CP217. Described as above. The conditions noted are these: P. falciparum in erythrocytes, SYBR Green DNA, 72 h; series mostly up to 12.8 µM. An outline of the steps:
as §1

In another assay the test system is CP250. Described as above. The conditions noted are these: P. falciparum in erythrocytes, SYBR Green DNA, 72 h; series mostly up to 12.8 µM. In a few lines:
as §1

A further assay relates to FAB9. The description is as above. The conditions noted are these: P. falciparum in erythrocytes, SYBR Green DNA, 72 h; series mostly up to 12.8 µM. In a few lines: as §1
For another assay, the system named is JCK. The description is as above. The note with it: P. falciparum in erythrocytes, SYBR Green DNA, 72 h; series mostly up to 12.8 µM. In a few lines:
as §1

Another assay relates to PC49. Described as above. The conditions noted are these: P. falciparum in erythrocytes, SYBR Green DNA, 72 h; series mostly up to 12.8 µM. An outline of the steps: as §1
Where [14] appears, read: measured here: cell count channel max response.
The mark [15] stands for this setting: measured here: lipid channel max response.

Structures are written as SMILES. Records with an inconclusive call do not appear. The source made the active and inactive calls. Unless noted, calls follow the shape of the dose curve; as a rule, active = well fitted curve in the direction sought with a large enough effect; inconclusive = small, poorly fitted or top-dose-only effect, or another doubt; inactive = no such curve, though single readings can be large; an effect the other way counts as inactive or inconclusive.

Chain of Luciferin 4-monooxygenase (Photinus pyralis) (P08659 whole entry, looked up): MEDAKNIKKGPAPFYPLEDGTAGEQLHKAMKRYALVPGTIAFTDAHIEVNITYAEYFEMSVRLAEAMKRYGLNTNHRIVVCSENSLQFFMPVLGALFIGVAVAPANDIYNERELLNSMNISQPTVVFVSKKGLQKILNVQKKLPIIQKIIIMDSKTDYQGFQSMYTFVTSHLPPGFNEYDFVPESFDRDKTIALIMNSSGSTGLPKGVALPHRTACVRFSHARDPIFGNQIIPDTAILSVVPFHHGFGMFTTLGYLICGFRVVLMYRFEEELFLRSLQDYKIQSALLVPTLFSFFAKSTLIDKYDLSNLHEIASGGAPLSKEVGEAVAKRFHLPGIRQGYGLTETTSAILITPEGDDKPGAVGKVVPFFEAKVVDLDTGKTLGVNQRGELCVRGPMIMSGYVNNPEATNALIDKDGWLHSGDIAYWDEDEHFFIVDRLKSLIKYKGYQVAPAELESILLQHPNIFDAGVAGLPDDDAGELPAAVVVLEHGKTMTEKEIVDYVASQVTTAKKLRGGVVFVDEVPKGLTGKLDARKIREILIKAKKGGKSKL
Chain of Cytochrome P450 1A2 (Homo sapiens) (P05177 whole entry, looked up): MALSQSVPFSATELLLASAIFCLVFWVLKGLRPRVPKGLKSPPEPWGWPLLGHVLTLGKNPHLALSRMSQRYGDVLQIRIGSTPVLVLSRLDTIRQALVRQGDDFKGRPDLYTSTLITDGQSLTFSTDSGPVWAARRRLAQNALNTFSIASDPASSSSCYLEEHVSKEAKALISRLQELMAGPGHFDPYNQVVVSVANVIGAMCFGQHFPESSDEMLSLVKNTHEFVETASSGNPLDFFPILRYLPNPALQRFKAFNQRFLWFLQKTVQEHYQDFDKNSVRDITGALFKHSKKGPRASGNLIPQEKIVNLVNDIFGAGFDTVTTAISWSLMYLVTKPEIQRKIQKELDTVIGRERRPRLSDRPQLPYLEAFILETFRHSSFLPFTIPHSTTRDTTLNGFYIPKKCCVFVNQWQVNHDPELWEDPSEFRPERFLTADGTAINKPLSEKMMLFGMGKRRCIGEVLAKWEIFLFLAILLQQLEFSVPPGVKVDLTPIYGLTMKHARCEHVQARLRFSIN
Chain of Glucocorticoid receptor (Homo sapiens) (P04150 whole entry, looked up): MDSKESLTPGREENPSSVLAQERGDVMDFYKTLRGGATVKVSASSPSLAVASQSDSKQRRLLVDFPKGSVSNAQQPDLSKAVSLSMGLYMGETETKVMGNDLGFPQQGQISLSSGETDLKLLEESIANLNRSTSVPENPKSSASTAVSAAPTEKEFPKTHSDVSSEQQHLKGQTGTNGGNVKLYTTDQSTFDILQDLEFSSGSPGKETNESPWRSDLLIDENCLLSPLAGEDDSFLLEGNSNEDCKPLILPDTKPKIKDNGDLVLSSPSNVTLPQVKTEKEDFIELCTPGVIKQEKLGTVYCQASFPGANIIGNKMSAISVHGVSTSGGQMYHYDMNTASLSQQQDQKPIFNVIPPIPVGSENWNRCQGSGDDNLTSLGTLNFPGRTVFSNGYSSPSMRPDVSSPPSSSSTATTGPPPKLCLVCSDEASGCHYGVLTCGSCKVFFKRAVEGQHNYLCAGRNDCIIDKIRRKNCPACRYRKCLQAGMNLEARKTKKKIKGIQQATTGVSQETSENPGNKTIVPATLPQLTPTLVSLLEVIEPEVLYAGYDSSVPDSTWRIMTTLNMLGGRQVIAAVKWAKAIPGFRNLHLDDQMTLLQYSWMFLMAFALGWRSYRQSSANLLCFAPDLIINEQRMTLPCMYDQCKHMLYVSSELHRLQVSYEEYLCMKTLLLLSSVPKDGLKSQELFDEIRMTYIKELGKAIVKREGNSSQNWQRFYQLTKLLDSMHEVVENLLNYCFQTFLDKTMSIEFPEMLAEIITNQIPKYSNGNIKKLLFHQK
Chain of 3',5'-cyclic-AMP phosphodiesterase 4B (Homo sapiens) (Q07343 whole entry, looked up): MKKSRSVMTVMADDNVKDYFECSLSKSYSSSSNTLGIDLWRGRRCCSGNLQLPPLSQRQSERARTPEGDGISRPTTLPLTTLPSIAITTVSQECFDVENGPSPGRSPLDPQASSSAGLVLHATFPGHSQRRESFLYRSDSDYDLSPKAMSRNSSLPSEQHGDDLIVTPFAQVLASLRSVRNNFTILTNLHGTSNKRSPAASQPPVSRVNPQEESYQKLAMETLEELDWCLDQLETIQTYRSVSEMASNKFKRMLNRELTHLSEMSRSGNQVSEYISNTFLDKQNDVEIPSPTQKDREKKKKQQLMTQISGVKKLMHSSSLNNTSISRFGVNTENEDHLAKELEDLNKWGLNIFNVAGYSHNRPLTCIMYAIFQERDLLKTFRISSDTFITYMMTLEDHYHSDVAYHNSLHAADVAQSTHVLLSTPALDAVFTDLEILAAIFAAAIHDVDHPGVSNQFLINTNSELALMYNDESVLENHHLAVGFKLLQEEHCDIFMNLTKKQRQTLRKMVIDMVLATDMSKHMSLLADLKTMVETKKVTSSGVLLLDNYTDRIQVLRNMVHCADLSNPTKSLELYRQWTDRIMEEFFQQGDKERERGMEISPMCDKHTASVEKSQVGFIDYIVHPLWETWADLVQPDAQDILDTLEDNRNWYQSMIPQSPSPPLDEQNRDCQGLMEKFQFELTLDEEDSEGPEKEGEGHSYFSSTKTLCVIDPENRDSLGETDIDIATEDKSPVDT
Chain of Ubiquitin carboxyl-terminal hydrolase 1 (Homo sapiens) (O94782 whole entry, looked up): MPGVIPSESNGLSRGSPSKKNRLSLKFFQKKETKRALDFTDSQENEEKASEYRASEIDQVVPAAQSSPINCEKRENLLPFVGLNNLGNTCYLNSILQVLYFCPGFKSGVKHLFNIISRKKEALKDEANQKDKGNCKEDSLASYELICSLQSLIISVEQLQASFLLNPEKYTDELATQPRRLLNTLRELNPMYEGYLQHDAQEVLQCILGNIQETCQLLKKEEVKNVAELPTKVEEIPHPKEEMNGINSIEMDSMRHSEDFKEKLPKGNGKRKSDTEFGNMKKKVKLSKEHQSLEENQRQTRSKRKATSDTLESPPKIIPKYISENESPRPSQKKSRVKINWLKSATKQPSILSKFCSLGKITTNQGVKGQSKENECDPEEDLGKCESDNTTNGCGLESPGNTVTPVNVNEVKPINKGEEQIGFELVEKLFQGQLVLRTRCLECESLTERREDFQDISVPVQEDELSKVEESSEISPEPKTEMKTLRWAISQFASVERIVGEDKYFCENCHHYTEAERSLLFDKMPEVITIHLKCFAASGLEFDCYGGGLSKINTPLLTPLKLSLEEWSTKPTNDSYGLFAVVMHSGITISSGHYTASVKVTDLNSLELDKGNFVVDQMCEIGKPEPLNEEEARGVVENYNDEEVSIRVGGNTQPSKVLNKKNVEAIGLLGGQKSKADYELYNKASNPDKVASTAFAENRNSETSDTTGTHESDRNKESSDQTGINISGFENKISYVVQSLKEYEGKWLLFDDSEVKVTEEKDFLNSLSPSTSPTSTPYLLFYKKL
Chain of ATP-dependent 6-phosphofructokinase (Trypanosoma brucei brucei) (O15648 whole entry, looked up): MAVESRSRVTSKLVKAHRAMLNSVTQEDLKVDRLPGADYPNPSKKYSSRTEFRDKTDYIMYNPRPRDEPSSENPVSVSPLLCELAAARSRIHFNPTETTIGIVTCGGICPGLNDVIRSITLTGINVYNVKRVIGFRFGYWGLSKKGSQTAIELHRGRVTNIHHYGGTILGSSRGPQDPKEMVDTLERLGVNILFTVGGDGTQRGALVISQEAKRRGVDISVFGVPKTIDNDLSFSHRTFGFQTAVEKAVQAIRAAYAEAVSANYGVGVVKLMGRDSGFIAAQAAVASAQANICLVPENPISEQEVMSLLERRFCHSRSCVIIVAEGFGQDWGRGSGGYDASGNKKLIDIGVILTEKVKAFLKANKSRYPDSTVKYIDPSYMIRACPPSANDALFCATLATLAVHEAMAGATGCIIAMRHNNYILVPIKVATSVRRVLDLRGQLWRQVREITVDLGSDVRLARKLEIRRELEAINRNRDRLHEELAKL

Take `CC(C)(CO)[C@H](O)C(=O)NCCCO`: the call in assay [1], in [4] and in [6] was inactive. Further, the Potency result in [2], in [5] and in assay [8] was “inactive” each time. The activity change, negative = inhibition in assay [3] was 9.07% (inactive); in [7], -3.05% (inactive). Besides, the max response in [7] (setting [14]) is -6.65%; in assay [7] (setting [15]), -8.62%.
With `CC(=O)N(C[C@@H](O)CO)c1c(I)c(C(=O)NC[C@@H](O)CO)c(I)c(C(=O)NC[C@@H](O)CO)c1I`, the compound was classed as inactive in [1], in [4] and in [6]. For the same compound, the Potency result in assay [2], in [5] and in assay [8] was “inactive” each time. In addition, the activity change, negative = inhibition is -8.29% (inactive) in [3] and -2.6% (inactive) in assay [7]. The max response is -16.6% in assay [7] (setting [14]) and -19.4% in assay [7] (setting [15]).
As for `NS(=O)(=O)c1cc2c(cc1Cl)N[C@@H](CC1CCCC1)NS2(=O)=O`, the result in [1], in [6] and in assay [11] was inactive. Besides, the Potency entry (in [2]; in [8]; in assay [12]; with 3D7; in the assay on C2A; in the assay on CP217) was “inactive” in each case. Besides, the Potency result in the assay with CP250, in the assay with FAB9 and in the assay with JCK was “inactive” each time. Also, the activity change, negative = inhibition in assay [3] is -6.75% (inactive); in [7] it was -0.977% (inactive). Besides, the Potency in [9] and in assay [10] was > 20.6 µM (inactive) in each case. Also, the max response in assay [7] (setting [14]) worked out at 1.17%; in assay [7] (setting [15]), 1.04%. In addition, the activity, negative = inhibition was -0.239% (inactive) in [13] (parasite line A) and 5.35% (inactive) in [13] (parasite line B).
`CCC(=O)O[C@@]1(C(=O)SCF)[C@@H](C)C[C@H]2[C@@H]3C[C@@H](F)C4=CC(=O)C=C[C@@]4(C)[C@]3(F)[C@@H](O)C[C@]21C`: the compound was classed as inactive in assay [1], in [4], in assay [6] and in assay [11]. Further, the Potency result (in assay [2]; in [5]; in assay [12]; in the assay on C2A; with CP250; in the assay on JCK) was “inactive” each time. In addition, the activity change, negative = inhibition was -22.7% (inactive) in assay [3] and 1.23% (inactive) in assay [7]. Further, the values for the max response in assay [7] (setting [14]) and in assay [7] (setting [15]) were -7.35% and -5.95%, respectively.
For `O=C(O)c1cc2ccccc2c(Cc2cc3ccccc3c(C(=O)O)c2O)c1O` (tested in a mixture with another compound), the result in [1], in assay [4] and in assay [6] was inactive. Also, in assay [2], the Potency entry was “inactive”. The activity change, negative = inhibition was -23% (inactive) in assay [3] and 1.36% (inactive) in assay [7]. Moreover, the Potency in assay [10] is > 20.6 µM (inactive). The max response was -8.55% in assay [7] (setting [14]) and -4.55% in assay [7] (setting [15]).
Regarding `CC(=O)OCC(=O)[C@@]1(O)CC[C@@H]2[C@H]3CCC4=CC(=O)C=C[C@]4(C)[C@]3(F)[C@@H](O)C[C@@]21C`, the result in assay [1], in assay [6] and in assay [11] was inactive. Also, the Potency result (in assay [2]; in [5]; in assay [8]; in [12]; with 3D7; in the assay on C2A) was “inactive” in each case. The Potency entry with CP217, in the assay with CP250, with FAB9, in the assay with JCK and in the assay on PC49 was “inactive” in each case. For the same compound, the figures for the activity change, negative = inhibition in [3] and in assay [7] were -2.98% (inactive) and 0.563% (inactive), respectively. The Potency was 0.00326 µM (active) in assay [9] and 0.035 µM (active) in assay [10]. For the same compound, the max response in assay [7] (setting [14]) is 15.5%; in assay [7] (setting [15]), -0.686%. Also, the results for the activity, negative = inhibition in [13] (parasite line A) and in [13] (parasite line B) were -3.89% (inactive) and 16% (inactive), respectively.
As for `Cc1nccn1C[C@@H]1CCc2c(c3ccccc3n2C)C1=O`, the result in [1], in assay [4] and in assay [6] was inactive. The Potency in assay [2] is 3.98 µM (active); in assay [10], > 20.6 µM (inactive). Moreover, the activity change, negative = inhibition was -26.8% (inactive) in [3] and -8.25% (inactive) in assay [7]. Further, the Potency entry in assay [5], in [8] and in [12] was “inactive” throughout. The max response is -10% in [7] (setting [14]) and -16.3% in [7] (setting [15]).

Values taken from PubChem BioAssay (NCATS).
